Our source for the outcome and AC50 values is PubChem BioAssay (EPA / NIEHS).

“And” between values parts separate entries of the source, which are not always exact repeats. Equal values may be shown once. Inconclusive results are not listed. The source holds several records for some structures; these can differ, active in one and inactive in another. The source made the active and inactive calls. Rule for the calls: active = hit-call score of the fitted dose curve at least 0.9, where 1 is the maximum; inconclusive = response in the unintended direction; inactive = score below 0.9.

Chain of human Thyroid Receptor alpha (THRa1), THRA (gene 7067) (P10827 whole entry, looked up): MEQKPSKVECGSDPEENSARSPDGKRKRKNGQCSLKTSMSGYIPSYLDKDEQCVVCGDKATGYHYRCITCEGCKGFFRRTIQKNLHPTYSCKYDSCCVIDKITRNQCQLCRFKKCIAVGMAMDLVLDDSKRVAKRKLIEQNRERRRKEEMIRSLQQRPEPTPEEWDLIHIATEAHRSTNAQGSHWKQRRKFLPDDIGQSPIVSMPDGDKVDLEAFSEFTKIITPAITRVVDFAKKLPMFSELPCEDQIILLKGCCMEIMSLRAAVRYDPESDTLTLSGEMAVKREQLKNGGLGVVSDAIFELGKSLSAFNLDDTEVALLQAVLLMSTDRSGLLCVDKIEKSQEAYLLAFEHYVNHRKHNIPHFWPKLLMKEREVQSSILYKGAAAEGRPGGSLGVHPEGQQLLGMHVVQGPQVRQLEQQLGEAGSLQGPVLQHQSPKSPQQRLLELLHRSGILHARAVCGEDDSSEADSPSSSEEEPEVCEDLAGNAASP

The assay concerns the target human Thyroid Receptor alpha (THRa1), THRA (gene 7067) (UniProt P10827). The assay can be described thus: ATG_THRa1_TRANS: Attagene TRANS-FACTORIAL HepG2 Assay for human Thyroid Receptor alpha (THRa1) (AID 2283014). The method, then:
ATG_TRANS is a cell-based, multiplexed-readout assay that uses HepG2, a human liver cell line, with measurements taken at 24 hours after chemical dosing in a 24-well plate.ATG_THRa1_TRANS is one of 30 assay component(s) measured or calculated from the ATG_TRANS assay. It is designed to make measurements of mRNA induction, a form of inducible reporter, as detected with fluorescence intensity signals by Reverse transcription polymerase chain reaction (RT-PCR) and Capillary electrophoresis technology.Data from the assay component ATG_THRa1_TRANS was analyzed into 1 assay endpoint. This assay endpoint, ATG_THRa1_TRANS, was analyzed in the positive analysis fitting direction relative to DMSO as the negative control and baseline of activity. Using a type of inducible reporter, measures of mRNA for gain-of-signal activity can be used to understand the reporter gene at the transcription factor-level as they relate to the gene THRA. Furthermore, this assay endpoint can be referred to as a primary readout, because this assay has produced multiple assay endpoints where this one serves a reporter gene function. To generalize the intended target to other relatable targets, this assay endpoint is annotated to the nuclear receptor intended target family, where the subfamily is non-steroidal.
Human liver HepG2 cells are transiently transfected with multiple reporter transcription units (MRTUs) in 6-well plates using FuGene 6 reagent (Roche; 3 ml FuGene/1 mg DNA). The MRTU constructs are regulated by a cis-regulating element (promoter). […] A major difference between the CIS and TRANS system is that in CIS activities of endogenous TFs are measured, whereas the TRANS assay evaluates changes in activities of exogenous, chimeric NR-Gal4 proteins. […] At the end of 24 hour incubation, total RNA was isolated using TriZol reagent (Invitrogen). The isolated RNA is then reverse-transcribed using oligo(dT) primer and Mo-MLV reverse transcriptase (Invitrogen) with DNAse I (Ambion) treatment for 30 min. The one-tenth of the produced cDNA was amplified by PCR using Taq DNA polymerase (Invitrogen) and two reporter sequence-specific primers. The PCR products were fluorescently labeled by primer extension with 6-arboxyfluorescein (6-FAM) 5'-labeled reporter sequence-specific primer (2 min at 95 C, 20 s at 68 C and 10 min at 72 C) and these products were digested with 5U of HpaI (New England Biolabs) for 2h at 37 C. The fragments were purified using Qiaquick PCR columns (Qiagen), analyzed on an ABI 3130xL genetic analyzer (Applied Biosystems) with peak positions identified by using a set of X-rhodamine (ROX)-labeled MapMarker1000 molecular weight standards (BioVentures). The raw capillary electrophoresis data was processed using Attagraph software (Attagene).
In the case of `Cc1ccc(-c2c(Cl)nc(C#N)n2S(=O)(=O)N(C)C)cc1`, the call was inactive.
On to `OC(c1ccc(Cl)cc1)(c1cncnc1)c1ccccc1Cl` (stereo not given), for which the outcome was inactive.
As for `COc1nc(C)nc(NC(=O)NS(=O)(=O)c2ccccc2CCC(F)(F)F)n1`, the molecule was classed as inactive.
For `N#Cc1nn(-c2c(Cl)cc(C(F)(F)F)cc2Cl)c(N)c1S(=O)C(F)(F)F` (stereo not given), the half-maximal activity concentration (AC50) is 48.7 µM (active).
As for `C#CCOS(=O)OC1CCCCC1Oc1ccc(C(C)(C)C)cc1` (stereo not given), the outcome was inactive.
On to `COc1nc(NC(C)C)nc(NC(C)C)n1`, for which the outcome was inactive.
As for `CCOc1cc(Oc2ccc(C(F)(F)F)cc2Cl)ccc1[N+](=O)[O-]`, the molecule was called inactive.
In the case of `CC(C)C1(C)N=C(c2nc3ccccc3cc2C(=O)O)NC1=O` (stereo not given), the molecule was classed as inactive.
The same measure, in the same setting: under `COc1cnc(OC)n2nc(NS(=O)(=O)c3c(OCC(F)F)cccc3C(F)(F)F)nc12` stands “inactive”; under `CCCCNC(=O)OCC#CI`, “inactive”.
Same read-out and setting: the value for `COc1ccc(C(c2ccc(OC)cc2)C(Cl)(Cl)Cl)cc1` was “inactive”.
On the same count and under the same terms, the value for `O=C(O)c1nc(Cl)ccc1Cl` was “inactive”; that for `CCOP(=S)(OCC)SCn1c(=O)oc2cc(Cl)ccc21` was “inactive”; that for `Cc1cc(Cl)ccc1OCC(=O)O` was “inactive”.
As for `N#Cc1cc(Br)c(O)c(Br)c1`, the outcome was inactive.
As to `CCCCOC(=O)c1ccccc1C(=O)OCCCC`, the AC50 was 39.6 µM (active) and 35.1 µM (active) and 2.44 µM (active).
As to `O=C(Nc1ccccc1)Nc1ccnc(Cl)c1`, the call was inactive.
For the molecule `CON(C)C(=O)Nc1ccc(Cl)c(Cl)c1`, the molecule was called inactive and the AC50 was 5.27 µM (active).
Consider `CCc1nn(C)c(C(=O)NCc2ccc(C(C)(C)C)cc2)c1Cl`, for which the AC50 is 0.157 µM (active).
Regarding `CCOC(=O)C(Cl)Cc1cc(-n2nc(C)n(C(F)F)c2=O)c(F)cc1Cl` (stereo not given), the outcome was inactive.
The same measure, in the same setting: the value for `CCCN(CCC)c1c([N+](=O)[O-])cc(S(N)(=O)=O)cc1[N+](=O)[O-]` was “inactive”; that for `C=CC1(C)OC(=O)N(c2cc(Cl)cc(Cl)c2)C1=O` (stereo not given) was “inactive”; that for `CC(C)Oc1cc(-n2nc(C(C)(C)C)oc2=O)c(Cl)cc1Cl` was “inactive”.
Still for that read-out and setting: the value for `Oc1ccccc1-c1ccccc1` was “inactive”.
For `Fc1ccc(Oc2ccnc3cc(Cl)cc(Cl)c23)cc1`, the outcome was inactive.
Same read-out and setting: the value for `CCCC1COC(Cn2cncn2)(c2ccc(Cl)cc2Cl)O1` (stereo not given) was “inactive”.
As for `COC(=O)N(OC)c1ccccc1COc1ccn(-c2ccc(Cl)cc2)n1`, the AC50 is 3.06 µM (active).
`CCCCC(CC)COC(=O)c1ccccc1C(=O)OCC(CC)CCCC` (stereo not given): the molecule was classed as inactive.
On the same count and under the same terms, the value for `COC(=O)C=C(C)OP(=O)(OC)OC` was “inactive”.
Regarding `CO/C=C(/C(=O)OC)c1ccccc1Oc1cc(Oc2ccccc2C#N)ncn1`, the AC50 is 12.2 µM (active) and the call was inactive.
For `CC1=C(C(=O)Nc2ccccc2)SCCO1`, the call was inactive.
`C=CCC1=C(C)C(OC(=O)C2C(C=C(C)C)C2(C)C)CC1=O` (stereo not given): the outcome was inactive.
The same measure, in the same setting: the value for `CCNc1nc(Cl)nc(NC(C)C)n1` was “inactive”.
